From PubChem BioAssay AID2551 (National Center for Advancing Translational Sciences (NCATS), 2010)
Screen size: about 310,000 compounds; about 17,000 (5.5%) were called active. A call without a number means that no potency is given here. Inconclusive results (about 11%) are left out. Calls come from the whole dose curve; as a rule, active = well fitted inhibition curve with a large enough effect; inconclusive = small, poorly fitted or top-dose-only effect, or effect the other way; inactive = no such curve, though single readings can be large or run the other way. For the sample, actives were picked, then their nearest neighbours and some compounds at random.

biological target: Nuclear receptor ROR-gamma (Mus musculus) (UniProt P51450); test: qHTS for inhibitors of ROR gamma transcriptional activity; conditions: Drosophila S2 Gal4-RORgamma UAS-luciferase reporter, 20 h; series mostly up to 53.6 µM; note: nearly all actives have a fitted effect of over 60% in size
Description: NIH Molecular Libraries Probe Production Network [MLPCN] NIH Chemical Genomics Center [NCGC] MLPCN Grant: R03 DA026211-01 Assay Provider: Dan Littman, New York University Assay Overview: The retinoic acid-related orphan receptor (ROR) gamma is a transcription factor that has a central role in the differentiation of Th17 cells, a subset of T helper cells that secrete the inflammatory cytokines IL-17, IL-17F, and IL-22. Th17 cells have been implicated in graft versus host disease, autoimmune disease and asthma. ROR gamma is induced in naive T helper cells in the presence of TGF-beta combined with IL-6, IL-21, or IL-23, and thereafter directs the expression of the Th17 lineage cytokines. To study the mechanism of action of ROR gamma, an insect cell-based assay was screened. This Drosophila Schneider cell line was stably transfected with two vectors: a gene expressing a fusion of the Gal4 DNA binding domain and ROR gamma transactivation domain under the control of the metallothionine promoter and a Photinus luciferase reporter regulated by the Gal4 binding site enhancer, UAS. […] Small molecule inhibitors of ROR gamma activity are detected by a decrease in luciferase reporter activity.
Assay Protocol Summary: For screening, 600 cells in 4 uL/well were dispensed into white solid 1536-well plates (Grenier) using a solenoid-based dispenser. Following transfer of 23 nL compound or DMSO vehicle by a pin tool, the plates were incubated 1 hr at ambient temperature, and 1 uL/well copper sulfate (700 uM final concentration) was added. The plates were centrifuged 15 s at 1000 RPM and incubated 20 hr at ambient temperature. After addition of 1.5 uL Photinus luciferase detection reagent, the plates were incubated 10 min at ambient temperature and then read by an ViewLux (Perkin Elmer) to detect luminescence. Keywords: NIH Roadmap, MLPCN, MLI, MLSMR, qHTS, NCGC, qHTS, nuclear hormone receptor, retinoic acid-related orphan receptor, ROR gamma
Potency is the fitted concentration of half-maximal effect.

Nuclear receptor ROR-gamma (Mus musculus), sequence (P51450 whole entry, looked up, the tested form may be a part): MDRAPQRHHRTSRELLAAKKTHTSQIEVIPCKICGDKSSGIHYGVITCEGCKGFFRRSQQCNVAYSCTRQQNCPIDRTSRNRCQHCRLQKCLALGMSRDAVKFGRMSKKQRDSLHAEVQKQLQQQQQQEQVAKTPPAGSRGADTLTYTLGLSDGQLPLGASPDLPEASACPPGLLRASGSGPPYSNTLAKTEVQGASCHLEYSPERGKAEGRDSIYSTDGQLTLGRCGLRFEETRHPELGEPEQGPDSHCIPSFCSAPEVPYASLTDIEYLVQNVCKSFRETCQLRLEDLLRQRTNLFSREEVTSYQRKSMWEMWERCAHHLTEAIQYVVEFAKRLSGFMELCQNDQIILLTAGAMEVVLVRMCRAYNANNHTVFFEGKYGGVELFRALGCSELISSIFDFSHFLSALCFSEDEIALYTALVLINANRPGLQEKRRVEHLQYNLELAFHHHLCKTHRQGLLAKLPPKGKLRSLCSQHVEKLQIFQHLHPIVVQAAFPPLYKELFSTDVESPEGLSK

Row | SMILES | Potency
1 | CNCC[C@H](Oc1ccc(C(F)(F)F)cc1)c1ccccc1 | inactive
2 | CCOc1ccc(-c2cc(C)[n+](CCN(CC)CC)c(-c3ccc(OCC)cc3)c2)cc1 | inactive
3 | c1ccc(CCCCN2CCC(c3ccccc3)CC2)cc1 | inactive
4 | CC(=O)c1c(O)c(C)c(O)c(Cc2c(O)c3c(c(C(=O)/C=C/c4ccccc4)c2O)OC(C)(C)C=C3)c1O | inactive
5 | CCCCC/C=C\C/C=C\C/C=C\C/C=C\CCCCCC(=O)NCCO | inactive
6 | COc1ccc(C2Oc3c(I)c(OC)cc(OC)c3CC2O)cc1OC (centres undefined) | inactive
7 | O=C(NC(=S)N1C[C@H]2C[C@H](C1)c1cccc(=O)n1C2)c1ccc(F)cc1 | 11.2 µM (active)
8 | CC[C@H]1CN2CCc3cc(OC)c(OC)cc3[C@@H]2C[C@@H]1C[C@H]1NCCc2cc(OC)c(OC)cc21 | 1.26 µM (active)
9 | COc1ccc(C2N3CC(C)(C)CN23)cc1 (centres undefined) | inactive
10 | O=C(Nc1cccc(F)c1)N1CC[C@@]2(CCCN(C(=O)Oc3ccccc3)C2)C1 | inactive
11 | CC(C)(C)c1ccc(CN2C(=O)CN=C(c3ccccc3)c3ccccc32)cc1 | inactive
12 | COc1cccc(C(=O)N2C[C@H]3C[C@@H](C2)c2cccc(=O)n2C3)c1 | inactive
13 | O=C(N/N=C/c1ccc([N+](=O)[O-])o1)c1cc([N+](=O)[O-])cc([N+](=O)[O-])c1O | inactive
14 | O=c1[nH]c(=S)n(C2CC2)c(O)c1/C=N/N1CCOCC1 | inactive
15 | CCCCCn1c(=O)c(C(=O)NCc2ccccc2)c(O)c2ccccc21 | 12.6 µM (active)
16 | C1CC[C@H]([C@@]23C[C@H](C[C@H]4CCCN[C@H]42)[C@@H]2CCCCN2C3)NC1 | inactive
17 | Cc1ncsc1CCCl | inactive
18 | Cc1ncc(CC(=O)n2cc(C(=O)c3cc(Cl)ccc3O)cn2)s1 | 7.94 µM (active)
19 | N#Cc1cc(Br)c(O)c(Br)c1 | inactive
20 | CN1CCN(C(=O)O[C@@H]2c3nccnc3C(=O)N2c2ccc(Cl)cn2)CC1 | inactive
21 | C[C@]12O[C@H](C[C@@]1(O)C(=O)O)n1c3ccccc3c3c4c(c5c6ccccc6n2c5c31)CNC4=O | inactive
22 | O=C(N/N=C/c1c(O)n(C2CC2)c(=S)[nH]c1=O)c1ccccc1 | 14.1 µM (active)
23 | ClCCBr | inactive
24 | CC(Cl)Cl | inactive
